The text below walks through data of ChEMBL document CHEMBL1961873, “Compounds: GSK PKIS; Assays: Nanosyn kinase panel” (2012).

Experiment [1] addresses T1, Muscle, skeletal receptor tyrosine-protein kinase (Homo sapiens) (UniProt O15146).
T1 sequence (whole entry): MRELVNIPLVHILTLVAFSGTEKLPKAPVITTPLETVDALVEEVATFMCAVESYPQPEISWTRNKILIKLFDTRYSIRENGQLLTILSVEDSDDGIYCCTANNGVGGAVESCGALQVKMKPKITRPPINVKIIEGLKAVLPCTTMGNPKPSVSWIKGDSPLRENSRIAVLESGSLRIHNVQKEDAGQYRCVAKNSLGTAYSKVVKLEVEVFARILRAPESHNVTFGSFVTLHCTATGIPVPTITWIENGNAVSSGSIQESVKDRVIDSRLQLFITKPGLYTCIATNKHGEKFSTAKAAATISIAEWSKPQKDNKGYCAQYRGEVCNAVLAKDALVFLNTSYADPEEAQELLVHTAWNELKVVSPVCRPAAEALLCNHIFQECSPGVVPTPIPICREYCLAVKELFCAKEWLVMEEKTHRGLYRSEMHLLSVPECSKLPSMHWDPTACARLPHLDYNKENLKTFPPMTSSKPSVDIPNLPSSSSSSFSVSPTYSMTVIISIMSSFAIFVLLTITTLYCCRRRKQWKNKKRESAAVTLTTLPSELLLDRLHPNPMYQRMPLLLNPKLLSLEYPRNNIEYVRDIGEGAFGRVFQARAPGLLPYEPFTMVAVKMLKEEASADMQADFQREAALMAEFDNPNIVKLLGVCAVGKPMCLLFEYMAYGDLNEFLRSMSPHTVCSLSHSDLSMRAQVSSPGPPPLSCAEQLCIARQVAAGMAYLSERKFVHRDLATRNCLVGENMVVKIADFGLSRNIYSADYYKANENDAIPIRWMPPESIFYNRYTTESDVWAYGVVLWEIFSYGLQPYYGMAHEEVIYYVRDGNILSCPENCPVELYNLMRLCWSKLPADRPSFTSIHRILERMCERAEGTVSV
The following applies: at 1 µM.

The target in experiment [2] is Platelet-derived growth factor receptor alpha (Homo sapiens) (UniProt P16234). The following applies: at 0.1 µM.
Chain of Platelet-derived growth factor receptor alpha (Homo sapiens) (P16234 whole entry): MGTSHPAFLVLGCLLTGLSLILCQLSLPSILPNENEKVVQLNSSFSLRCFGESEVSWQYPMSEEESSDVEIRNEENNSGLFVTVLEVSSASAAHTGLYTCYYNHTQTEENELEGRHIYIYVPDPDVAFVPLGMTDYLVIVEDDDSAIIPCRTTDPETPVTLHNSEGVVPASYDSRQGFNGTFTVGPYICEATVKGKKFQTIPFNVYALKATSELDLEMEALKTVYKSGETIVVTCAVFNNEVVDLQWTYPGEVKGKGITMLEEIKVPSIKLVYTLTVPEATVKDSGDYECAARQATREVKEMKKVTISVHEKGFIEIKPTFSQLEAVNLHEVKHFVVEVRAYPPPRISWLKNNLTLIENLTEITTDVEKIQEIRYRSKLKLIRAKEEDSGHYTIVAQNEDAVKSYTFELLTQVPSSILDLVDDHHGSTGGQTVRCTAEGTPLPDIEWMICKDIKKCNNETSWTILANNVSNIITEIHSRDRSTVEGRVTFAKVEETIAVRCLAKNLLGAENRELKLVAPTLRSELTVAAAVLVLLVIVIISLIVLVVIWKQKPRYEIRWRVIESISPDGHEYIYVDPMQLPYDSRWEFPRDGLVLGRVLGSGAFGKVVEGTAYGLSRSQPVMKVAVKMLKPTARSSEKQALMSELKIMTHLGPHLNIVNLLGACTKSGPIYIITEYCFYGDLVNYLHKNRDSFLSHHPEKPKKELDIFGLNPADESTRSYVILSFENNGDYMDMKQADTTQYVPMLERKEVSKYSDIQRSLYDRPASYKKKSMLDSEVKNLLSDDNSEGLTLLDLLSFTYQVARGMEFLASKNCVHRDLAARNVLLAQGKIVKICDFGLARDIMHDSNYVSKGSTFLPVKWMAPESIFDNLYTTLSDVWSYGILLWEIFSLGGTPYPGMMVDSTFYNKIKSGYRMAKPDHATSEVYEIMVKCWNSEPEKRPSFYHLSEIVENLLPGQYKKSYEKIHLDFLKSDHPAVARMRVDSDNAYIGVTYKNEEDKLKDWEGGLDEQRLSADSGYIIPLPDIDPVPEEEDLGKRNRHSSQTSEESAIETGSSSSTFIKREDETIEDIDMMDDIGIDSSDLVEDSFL
Experiment [3] has the same target. The following applies: at 1 µM.
For experiment [4], the system named is Platelet-derived growth factor receptor alpha (Homo sapiens), P16234 [D842V]. The following applies: at 0.1 µM.
Chain of Platelet-derived growth factor receptor alpha (Homo sapiens), P16234 [D842V] (P16234 whole entry D842V): as the sequence (P16234 whole entry) above, with D842V counted along it
Experiment [5] has the same test system. The following applies: at 1 µM.
Experiment [6] deals with Platelet-derived growth factor receptor alpha (Homo sapiens), P16234 [T674I]. The following applies: at 0.1 µM.
Chain of Platelet-derived growth factor receptor alpha (Homo sapiens), P16234 [T674I] (P16234 whole entry T674I): as the sequence (P16234 whole entry) above, with T674I counted along it
For experiment [7] the test system is unchanged. The following applies: at 1 µM.
Experiment [8] deals with Platelet-derived growth factor receptor alpha (Homo sapiens), P16234 [V561D]. The following applies: at 0.1 µM.
Chain of Platelet-derived growth factor receptor alpha (Homo sapiens), P16234 [V561D] (P16234 whole entry V561D): as the sequence (P16234 whole entry) above, with V561D counted along it
Experiment [9] has the same test system. The following applies: at 1 µM.
The target of experiment [10] is Platelet-derived growth factor receptor beta (Homo sapiens) (UniProt P09619). The following applies: at 0.1 µM.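 Also: reported value is the mean percent inhibition of the kinase.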
Chain of Platelet-derived growth factor receptor beta (Homo sapiens) (P09619 whole entry): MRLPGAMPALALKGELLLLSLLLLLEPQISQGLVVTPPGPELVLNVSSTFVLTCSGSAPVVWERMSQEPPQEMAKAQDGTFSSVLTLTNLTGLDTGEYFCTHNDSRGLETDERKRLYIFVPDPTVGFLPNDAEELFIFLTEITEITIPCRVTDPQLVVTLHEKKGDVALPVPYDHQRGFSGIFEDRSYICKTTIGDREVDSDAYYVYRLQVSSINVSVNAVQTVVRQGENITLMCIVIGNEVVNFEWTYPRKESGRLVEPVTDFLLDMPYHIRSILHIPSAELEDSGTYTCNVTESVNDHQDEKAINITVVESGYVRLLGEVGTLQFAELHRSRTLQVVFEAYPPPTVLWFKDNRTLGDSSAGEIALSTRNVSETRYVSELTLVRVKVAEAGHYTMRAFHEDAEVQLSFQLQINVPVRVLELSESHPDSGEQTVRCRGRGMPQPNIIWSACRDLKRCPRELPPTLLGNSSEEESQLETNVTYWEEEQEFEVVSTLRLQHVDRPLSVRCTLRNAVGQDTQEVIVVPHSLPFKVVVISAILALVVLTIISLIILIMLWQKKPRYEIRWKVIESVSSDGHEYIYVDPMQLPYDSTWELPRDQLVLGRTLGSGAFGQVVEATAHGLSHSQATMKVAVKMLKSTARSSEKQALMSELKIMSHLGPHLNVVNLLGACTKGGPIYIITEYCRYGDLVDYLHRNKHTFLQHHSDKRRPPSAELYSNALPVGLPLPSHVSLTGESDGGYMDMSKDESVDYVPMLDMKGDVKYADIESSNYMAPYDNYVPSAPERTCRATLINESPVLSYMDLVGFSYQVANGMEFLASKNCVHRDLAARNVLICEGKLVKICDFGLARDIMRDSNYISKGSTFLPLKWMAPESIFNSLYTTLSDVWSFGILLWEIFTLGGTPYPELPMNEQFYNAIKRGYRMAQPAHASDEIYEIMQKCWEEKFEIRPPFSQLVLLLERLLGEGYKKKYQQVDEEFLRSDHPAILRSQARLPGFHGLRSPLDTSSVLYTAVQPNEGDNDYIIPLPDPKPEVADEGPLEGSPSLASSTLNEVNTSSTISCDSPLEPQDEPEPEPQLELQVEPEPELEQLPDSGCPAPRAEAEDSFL

What is called inhibition is the relative decrease from the control value, in per cent.

Consider `O=S(=O)(CCNCc1ccc(-c2ccc3ncnc(Nc4ccc(OCc5cccc(F)c5)c(Cl)c4)c3c2)o1)c1ccccc1`, for which the inhibition is 5.15% in experiment [1]; 11.9% in experiment [2]; 19% in [3]; 3.35% in [4]; 6.47% in experiment [5]; 7.8% in experiment [6]. Besides, the inhibition in experiment [7] was 12.8%; in experiment [8] it was 3.09%; in [9], 8.1%; in experiment [10], 5.51%.

For the compound `COC(=O)c1sc(-n2cnc3cc(OC)c(OC)cc32)cc1OCc1ccccc1C(F)(F)F`, the inhibition in [1] is 48.1%; in experiment [2], 26.1%; in experiment [3], 66.3%; in [4], 18%; in experiment [5], 66.5%; in [6] it was 9.67%. Also, the inhibition in experiment [7] was determined as 44.6%; in experiment [8], 22.2%; in experiment [9], 70.6%; in experiment [10] it was 14.9%.

Turning to `COc1ccc(-c2oc3ncnc(N)c3c2-c2ccc(NC(=O)Nc3cc(C(F)(F)F)ccc3F)cc2)cc1`, the inhibition in [1] came out at 101%; in [2] it was 38.6%; in [3], 88.9%; in experiment [4], 6.4%; in experiment [5], 54.4%; in experiment [6] it was 18%. Besides, the inhibition in experiment [7] came out at 72.1%; in experiment [8], 26.6%; in experiment [9], 86.2%; in experiment [10] it was 20.2%.

As for `CNC(=O)c1cc(-c2ccc(F)cc2)cc(-c2ccc(S(=O)(=O)N3CCCC3)cc2)c1N`, the inhibition was 0.83% in [1]; 3.69% in experiment [2]; 7.98% in experiment [3]; 2.05% in experiment [4]; 1.76% in experiment [5]; 2.94% in experiment [6]. The inhibition was found to be 2.93% in [7], 3.32% in [8], 2.29% in [9] and 3.45% in [10].

As for `CCn1c(-c2nonc2N)nc2cnc(Oc3cccc(NC(=O)c4ccc(N(C)C)cc4)c3)cc21`, the inhibition in [1] came to 2.13%; in [2] it was 4.44%; in experiment [3], 6.4%; in [4] it was 1.28%; in experiment [5] it was 1.65%; in experiment [6] it was 2.82%. For the same compound, the inhibition was determined as 4.91% in experiment [7], 1.85% in [8], 6.18% in [9] and 3.88% in experiment [10].

Turning to `CCn1cc(-c2ccnc3[nH]ccc23)c(-c2cccc(NC(=O)Nc3ccc(OCc4ccccc4)cc3)c2)n1`, the inhibition in experiment [1] was -5.2%; in experiment [2], 1.29%; in [3], 7.03%; in experiment [4] it was 1.41%; in [5], 2.72%; in experiment [6], 0.5%. Also, the inhibition is 1.13% in experiment [7], -0.44% in experiment [8], 1.14% in [9] and 2.04% in experiment [10].

With `N#Cc1c(NC(=O)c2ccc(F)cc2)sc2c1CCCC2`, the inhibition in experiment [1] was found to be 2.55%; in experiment [2], 5.56%; in experiment [3] it was 7.32%; in experiment [4], 1.23%; in [5], 1%; in experiment [6], 3.5%. Moreover, the inhibition amounted to 3.1% in [7], 0.92% in [8], 3.17% in experiment [9] and 1.37% in experiment [10].

Take `COC(=O)Nc1nc2ccc(S(=O)(=O)c3ccc(NC(=O)Nc4cc(C(F)(F)F)ccc4F)cc3)cc2[nH]1`: the inhibition in experiment [1] came out at 4.85%; in experiment [2], 2.65%; in experiment [3] it was 4.3%; in experiment [4], 3.19%; in experiment [5] it was 0.61%; in experiment [6] it was 3.85%. The inhibition was 2.62% in experiment [7], 2.98% in [8], 3.2% in experiment [9] and 5.73% in [10].

On to `CC(=O)NCc1cccc(C#Cc2cncnc2Nc2ccc(OCc3cccc(F)c3)c(Cl)c2)c1`, for which the inhibition in experiment [1] was 3.72%; in [2], 0.56%; in experiment [3], 6.14%; in experiment [4] it was 1.48%; in experiment [5], 1.63%; in experiment [6], 2.23%. The inhibition in experiment [7] worked out at 3.66%; in [8], 5.19%; in experiment [9] it was 2.8%; in experiment [10] it was 0.9%.

As for `NS(=O)(=O)c1ccc(N/N=C2\C(=O)Nc3ccc4ncccc4c32)cc1`, the inhibition stood at 49.5% in experiment [1]; 58.9% in experiment [2]; 82.2% in experiment [3]; 63.4% in experiment [4]; 92.3% in experiment [5]; 16.7% in experiment [6]. Besides, the inhibition in experiment [7] came out at 73.6%; in experiment [8], 54.5%; in [9], 92.4%; in [10] it was 63.2%.

As to `Cc1ccc2c(-c3ccnc(Nc4ccccc4)n3)c(-c3ccc(F)cc3)nn2n1`, the inhibition amounted to 4.61% in experiment [1]; 14.8% in experiment [2]; 47.9% in [3]; 8.2% in experiment [4]; 46.6% in experiment [5]; 4.09% in experiment [6]. For the same compound, the inhibition in [7] stood at 4.32%; in experiment [8], 11.6%; in [9], 59.1%; in experiment [10], 22.5%.

Turning to `CC(C)COC(=O)c1ccc2c(c1)/C(=C/Nc1ccc(S(N)(=O)=O)cc1)C(=O)N2`, the inhibition in experiment [1] came out at 51.3%; in experiment [2], 53.2%; in experiment [3], 84.3%; in experiment [4], 60.7%; in experiment [5], 93.1%; in experiment [6], 4.41%. Moreover, the inhibition was 38.9% in experiment [7], 44.7% in experiment [8], 88.4% in [9] and 66.3% in experiment [10].

In the case of `O=C(O[C@H]1CN[C@H](C#Cc2cc3ncnc(Nc4ccc(Cc5ccccc5)cc4)c3s2)C1)N1CCOCC1`, the inhibition in experiment [1] was -2.65%; in experiment [2] it was -1.51%; in experiment [3] it was 7.66%; in experiment [4], -1%; in experiment [5], 2.55%; in experiment [6], 1.75%. Also, the inhibition was 3.96% in [7], -0.15% in [8], 1.53% in experiment [9] and 2.34% in [10].

For the compound `CCCN(CCS(C)(=O)=O)Cc1ccc(-c2ccc3ncnc(Nc4ccc(OCc5cccc(F)c5)c(Cl)c4)c3c2)o1`, the inhibition in experiment [1] worked out at 2.34%; in experiment [2], 7.21%; in [3], 16.2%; in experiment [4], 3.62%; in experiment [5], 5.72%; in experiment [6] it was 4.68%. For the same compound, the inhibition in [7] came to 4.67%; in [8], 2.84%; in experiment [9] it was 7.4%; in experiment [10], 3.14%.
